Key:
Experiment in all cases: DAPPL (digital affinity profiling via proximity ligation, sequencing); 10 mM Tris-HCl pH 7.5, 50 mM NaCl, 1 mM DTT, 4% glycerol, room temperature, 30 min; GST-TFs on glutathione beads, 16-mer random dsDNA library, 0.1% formaldehyde crosslink after washing; high values mean tight binding
FEV = molecular target: T1, FEV (Homo sapiens, UniProt Q99581 1-238); conditions: protein: recombinant; tags: N-terminal GST; dsDNA, one strand shown
T1 sequence: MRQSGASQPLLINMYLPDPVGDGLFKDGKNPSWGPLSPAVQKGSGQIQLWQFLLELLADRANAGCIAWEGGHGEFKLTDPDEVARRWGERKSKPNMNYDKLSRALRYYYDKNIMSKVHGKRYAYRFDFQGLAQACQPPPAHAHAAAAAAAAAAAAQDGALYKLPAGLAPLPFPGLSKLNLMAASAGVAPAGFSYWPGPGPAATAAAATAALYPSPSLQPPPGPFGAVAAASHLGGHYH
Method in brief: (§1)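 A tag-only sample was pooled with DNA-barcoded human transcription factors that had been expressed in yeast as GST fusions and captured on glutathione beads. The pools were incubated for 30 min at room temperature with 200 nmole of a random double-stranded 16-mer DNA library in Tris/NaCl/DTT/glycerol buffer, then washed, crosslinked with 0.1% formaldehyde, proximity-ligated (BsaI/T4 ligase, 1 h, 37 °C), PCR-amplified and sequenced on an Illumina NextSeq500. Binding signal is each hexamer's read frequency for a factor divided by its frequency for the tag-only sample.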

ETV5 = ETV5 (Homo sapiens, UniProt P41161 1-510); conditions: protein: recombinant; tags: N-terminal GST; dsDNA, one strand shown
ETV5, sequence (P41161 whole entry): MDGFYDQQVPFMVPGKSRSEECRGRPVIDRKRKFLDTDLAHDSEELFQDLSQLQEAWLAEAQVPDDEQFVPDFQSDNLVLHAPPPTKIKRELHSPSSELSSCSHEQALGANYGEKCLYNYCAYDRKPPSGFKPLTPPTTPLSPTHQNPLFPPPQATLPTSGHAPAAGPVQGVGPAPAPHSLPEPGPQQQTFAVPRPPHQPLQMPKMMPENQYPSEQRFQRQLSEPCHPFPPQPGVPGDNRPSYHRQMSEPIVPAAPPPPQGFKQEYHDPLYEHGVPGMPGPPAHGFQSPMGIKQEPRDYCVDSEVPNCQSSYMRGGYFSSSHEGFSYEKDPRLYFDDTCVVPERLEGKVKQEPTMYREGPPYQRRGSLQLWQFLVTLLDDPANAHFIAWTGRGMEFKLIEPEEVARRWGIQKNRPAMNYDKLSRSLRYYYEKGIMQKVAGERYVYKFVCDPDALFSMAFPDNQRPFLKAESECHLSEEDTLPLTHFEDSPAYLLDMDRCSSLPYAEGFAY
Method in brief: as §1

HSF1 = HSF1 (Homo sapiens, UniProt Q00613 1-529); conditions: protein: recombinant; tags: N-terminal GST; chain copies: 3; dsDNA, one strand shown
HSF1, sequence (Q00613 whole entry): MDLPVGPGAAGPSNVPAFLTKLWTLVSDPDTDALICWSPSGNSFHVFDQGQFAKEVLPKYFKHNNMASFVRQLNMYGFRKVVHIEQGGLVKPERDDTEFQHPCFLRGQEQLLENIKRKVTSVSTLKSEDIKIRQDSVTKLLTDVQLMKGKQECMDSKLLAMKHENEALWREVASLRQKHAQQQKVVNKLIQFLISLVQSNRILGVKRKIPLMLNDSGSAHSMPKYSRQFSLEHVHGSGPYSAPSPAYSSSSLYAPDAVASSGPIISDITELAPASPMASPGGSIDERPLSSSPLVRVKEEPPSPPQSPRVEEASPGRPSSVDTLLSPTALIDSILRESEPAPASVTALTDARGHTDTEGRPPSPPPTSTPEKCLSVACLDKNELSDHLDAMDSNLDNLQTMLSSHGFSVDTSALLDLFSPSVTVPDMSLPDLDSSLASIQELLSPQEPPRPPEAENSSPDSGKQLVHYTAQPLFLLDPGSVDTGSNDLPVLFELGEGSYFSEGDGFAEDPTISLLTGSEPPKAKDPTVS
Method in brief: as §1

SPIC = molecular target: T2, SPIC (Homo sapiens, UniProt Q8N5J4 1-248); conditions: protein: recombinant; tags: N-terminal GST; dsDNA, one strand shown
T2 sequence: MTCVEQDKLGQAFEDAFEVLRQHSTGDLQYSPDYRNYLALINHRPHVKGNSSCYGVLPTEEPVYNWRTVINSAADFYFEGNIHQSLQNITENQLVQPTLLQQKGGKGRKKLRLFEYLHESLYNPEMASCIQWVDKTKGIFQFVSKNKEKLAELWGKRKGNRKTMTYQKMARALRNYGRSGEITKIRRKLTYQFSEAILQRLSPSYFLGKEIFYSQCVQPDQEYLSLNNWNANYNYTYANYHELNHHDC
Method in brief: as §1

ELF4 = ELF4 (Homo sapiens, UniProt Q99607 1-663); conditions: protein: recombinant; tags: N-terminal GST; dsDNA, one strand shown
ELF4, sequence (Q99607 whole entry): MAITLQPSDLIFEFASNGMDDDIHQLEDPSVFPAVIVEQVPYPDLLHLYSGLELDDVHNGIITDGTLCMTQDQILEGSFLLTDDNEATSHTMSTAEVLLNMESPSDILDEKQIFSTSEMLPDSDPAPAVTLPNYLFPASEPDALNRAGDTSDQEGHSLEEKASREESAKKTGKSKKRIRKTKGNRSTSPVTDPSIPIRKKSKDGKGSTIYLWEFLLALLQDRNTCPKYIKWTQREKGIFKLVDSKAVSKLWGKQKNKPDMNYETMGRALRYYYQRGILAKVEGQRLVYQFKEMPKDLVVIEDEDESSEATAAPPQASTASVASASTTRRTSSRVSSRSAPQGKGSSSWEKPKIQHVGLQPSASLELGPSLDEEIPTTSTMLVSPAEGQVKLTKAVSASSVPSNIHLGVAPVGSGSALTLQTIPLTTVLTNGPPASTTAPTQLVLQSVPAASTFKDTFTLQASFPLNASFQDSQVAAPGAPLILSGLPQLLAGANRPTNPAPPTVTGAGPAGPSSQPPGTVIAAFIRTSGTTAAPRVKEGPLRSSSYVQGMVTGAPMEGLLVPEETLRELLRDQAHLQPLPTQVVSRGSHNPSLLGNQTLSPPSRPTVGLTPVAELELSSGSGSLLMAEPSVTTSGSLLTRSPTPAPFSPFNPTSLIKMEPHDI
Method in brief: as §1

ELK4 = molecular target: T3, ELK4 (Homo sapiens, UniProt P28324-2 1-405); conditions: protein: recombinant; tags: N-terminal GST; dsDNA, one strand shown
T3 sequence: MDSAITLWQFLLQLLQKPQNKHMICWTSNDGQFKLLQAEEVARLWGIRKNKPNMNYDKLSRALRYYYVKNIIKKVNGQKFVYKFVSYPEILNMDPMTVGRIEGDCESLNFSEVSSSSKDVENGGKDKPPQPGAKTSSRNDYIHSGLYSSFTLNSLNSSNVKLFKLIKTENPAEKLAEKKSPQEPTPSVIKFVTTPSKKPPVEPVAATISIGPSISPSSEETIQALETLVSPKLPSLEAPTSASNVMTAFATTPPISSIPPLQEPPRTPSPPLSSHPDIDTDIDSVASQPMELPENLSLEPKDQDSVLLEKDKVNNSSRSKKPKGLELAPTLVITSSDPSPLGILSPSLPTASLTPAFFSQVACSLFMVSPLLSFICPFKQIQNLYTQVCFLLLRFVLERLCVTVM
Method in brief: as §1

ETV2 = molecular target: T4, ETV2 (Homo sapiens, UniProt O00321 1-342); conditions: protein: recombinant; tags: N-terminal GST; dsDNA, one strand shown
T4 sequence: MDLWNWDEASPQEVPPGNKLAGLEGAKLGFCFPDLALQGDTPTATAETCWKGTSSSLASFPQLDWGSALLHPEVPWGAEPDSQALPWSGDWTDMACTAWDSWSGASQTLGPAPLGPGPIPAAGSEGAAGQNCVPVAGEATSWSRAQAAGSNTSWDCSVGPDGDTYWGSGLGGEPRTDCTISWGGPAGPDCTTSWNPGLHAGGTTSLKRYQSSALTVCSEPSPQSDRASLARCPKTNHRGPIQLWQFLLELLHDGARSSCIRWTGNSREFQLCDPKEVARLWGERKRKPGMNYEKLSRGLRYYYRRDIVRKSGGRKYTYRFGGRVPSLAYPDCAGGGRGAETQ
Method in brief: as §1

ELF3 = molecular target: T5, ELF3 (Homo sapiens, UniProt P78545 1-371); conditions: protein: recombinant; tags: N-terminal GST; dsDNA, one strand shown
T5 sequence: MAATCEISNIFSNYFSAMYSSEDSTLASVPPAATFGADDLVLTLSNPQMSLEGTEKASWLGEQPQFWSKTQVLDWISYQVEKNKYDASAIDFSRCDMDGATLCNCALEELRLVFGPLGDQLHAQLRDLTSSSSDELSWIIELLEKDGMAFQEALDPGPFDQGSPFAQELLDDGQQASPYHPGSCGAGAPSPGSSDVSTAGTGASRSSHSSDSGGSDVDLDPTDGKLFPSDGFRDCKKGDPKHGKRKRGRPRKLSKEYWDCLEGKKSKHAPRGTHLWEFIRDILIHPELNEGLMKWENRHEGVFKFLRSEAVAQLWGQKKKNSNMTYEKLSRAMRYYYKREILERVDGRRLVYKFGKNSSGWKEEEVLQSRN
Method in brief: as §1

CRX = CRX (Homo sapiens, UniProt O43186 1-299); conditions: protein: recombinant; tags: N-terminal GST; dsDNA, one strand shown
CRX, sequence (O43186 whole entry): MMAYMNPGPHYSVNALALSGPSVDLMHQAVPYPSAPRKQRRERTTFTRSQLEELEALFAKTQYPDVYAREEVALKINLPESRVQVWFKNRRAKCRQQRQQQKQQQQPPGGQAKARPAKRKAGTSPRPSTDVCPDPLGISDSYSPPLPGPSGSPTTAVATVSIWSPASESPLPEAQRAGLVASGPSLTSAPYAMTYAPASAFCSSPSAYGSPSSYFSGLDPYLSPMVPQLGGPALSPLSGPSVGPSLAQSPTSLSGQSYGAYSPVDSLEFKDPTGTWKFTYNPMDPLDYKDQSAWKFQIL
Method in brief: as §1

ETV1 = ETV1 (Homo sapiens, UniProt P50549 1-477); conditions: protein: recombinant; tags: N-terminal GST; dsDNA, one strand shown
ETV1, sequence (P50549 whole entry): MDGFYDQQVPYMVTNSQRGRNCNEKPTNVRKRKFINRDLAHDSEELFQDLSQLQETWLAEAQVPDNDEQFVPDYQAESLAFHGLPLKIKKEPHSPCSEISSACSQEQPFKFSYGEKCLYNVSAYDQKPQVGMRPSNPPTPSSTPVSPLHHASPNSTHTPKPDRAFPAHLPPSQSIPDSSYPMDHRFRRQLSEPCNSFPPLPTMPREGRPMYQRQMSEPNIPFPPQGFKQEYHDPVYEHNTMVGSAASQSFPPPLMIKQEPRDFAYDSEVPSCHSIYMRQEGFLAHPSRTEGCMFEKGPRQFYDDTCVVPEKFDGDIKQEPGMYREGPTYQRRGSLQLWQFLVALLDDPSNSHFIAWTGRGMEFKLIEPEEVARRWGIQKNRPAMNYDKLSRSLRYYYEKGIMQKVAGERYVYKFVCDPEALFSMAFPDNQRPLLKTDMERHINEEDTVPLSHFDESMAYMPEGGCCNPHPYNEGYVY
Method in brief: as §1

ERF = molecular target: T6, ERF (Homo sapiens, UniProt P50548 1-548); conditions: protein: recombinant; tags: N-terminal GST; dsDNA, one strand shown
T6 sequence: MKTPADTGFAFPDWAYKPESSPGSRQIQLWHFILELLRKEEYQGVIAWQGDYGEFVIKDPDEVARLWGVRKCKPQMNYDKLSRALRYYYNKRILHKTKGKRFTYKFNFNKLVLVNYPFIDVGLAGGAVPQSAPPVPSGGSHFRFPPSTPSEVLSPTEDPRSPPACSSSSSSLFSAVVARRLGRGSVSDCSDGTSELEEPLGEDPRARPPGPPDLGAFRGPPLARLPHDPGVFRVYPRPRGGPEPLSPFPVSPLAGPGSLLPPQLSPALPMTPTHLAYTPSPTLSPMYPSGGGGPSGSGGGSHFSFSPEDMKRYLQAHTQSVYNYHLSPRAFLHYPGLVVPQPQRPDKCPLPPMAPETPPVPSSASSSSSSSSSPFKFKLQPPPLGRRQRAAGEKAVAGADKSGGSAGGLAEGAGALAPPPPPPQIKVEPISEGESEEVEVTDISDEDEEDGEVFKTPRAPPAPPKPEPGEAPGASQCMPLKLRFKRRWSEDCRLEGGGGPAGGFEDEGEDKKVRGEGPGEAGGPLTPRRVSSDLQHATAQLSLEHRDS
Method in brief: as §1

ETV3L = molecular target: T7, ETV3L (Homo sapiens, UniProt Q6ZN32 1-361); conditions: protein: recombinant; tags: N-terminal GST; dsDNA, one strand shown
T7 sequence: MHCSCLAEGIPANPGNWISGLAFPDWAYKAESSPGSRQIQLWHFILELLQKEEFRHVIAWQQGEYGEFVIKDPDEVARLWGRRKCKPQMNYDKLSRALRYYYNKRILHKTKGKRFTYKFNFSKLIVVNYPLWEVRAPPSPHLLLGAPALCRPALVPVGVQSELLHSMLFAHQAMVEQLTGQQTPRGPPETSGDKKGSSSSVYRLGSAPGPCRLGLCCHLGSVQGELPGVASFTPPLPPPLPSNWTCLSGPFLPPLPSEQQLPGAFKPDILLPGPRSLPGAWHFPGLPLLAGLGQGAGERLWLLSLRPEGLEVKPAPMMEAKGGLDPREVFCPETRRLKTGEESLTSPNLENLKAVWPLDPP
Method in brief: as §1

ETS2 = molecular target: T8, ETS2 (Homo sapiens, UniProt P15036 1-469); conditions: protein: recombinant; tags: N-terminal GST; dsDNA, one strand shown
T8 sequence: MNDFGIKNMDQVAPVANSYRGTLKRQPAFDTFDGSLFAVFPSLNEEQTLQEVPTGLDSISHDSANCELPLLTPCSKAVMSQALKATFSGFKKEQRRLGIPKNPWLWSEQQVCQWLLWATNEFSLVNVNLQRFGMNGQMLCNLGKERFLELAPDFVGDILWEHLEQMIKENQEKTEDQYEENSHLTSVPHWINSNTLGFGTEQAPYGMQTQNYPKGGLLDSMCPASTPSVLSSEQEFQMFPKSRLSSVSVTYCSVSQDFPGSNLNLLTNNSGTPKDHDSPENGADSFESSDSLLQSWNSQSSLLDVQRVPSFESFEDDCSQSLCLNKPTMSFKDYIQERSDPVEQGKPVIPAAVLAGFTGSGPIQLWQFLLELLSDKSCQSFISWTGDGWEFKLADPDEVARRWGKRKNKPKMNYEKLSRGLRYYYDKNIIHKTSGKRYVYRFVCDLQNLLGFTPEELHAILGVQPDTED
Method in brief: as §1

SPDEF = molecular target: T9, SPDEF (Homo sapiens, UniProt O95238 1-335); conditions: protein: recombinant; tags: N-terminal GST; dsDNA, one strand shown
T9 sequence: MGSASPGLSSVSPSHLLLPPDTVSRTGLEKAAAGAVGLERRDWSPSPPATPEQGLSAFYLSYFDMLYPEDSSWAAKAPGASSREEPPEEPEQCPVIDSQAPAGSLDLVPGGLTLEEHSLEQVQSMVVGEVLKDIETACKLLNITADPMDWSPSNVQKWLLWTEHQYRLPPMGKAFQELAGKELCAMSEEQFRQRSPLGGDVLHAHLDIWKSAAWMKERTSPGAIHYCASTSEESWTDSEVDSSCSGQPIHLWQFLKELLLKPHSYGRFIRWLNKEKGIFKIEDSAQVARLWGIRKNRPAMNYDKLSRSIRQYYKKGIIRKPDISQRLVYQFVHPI
Method in brief: as §1

ETV7 = molecular target: T10, ETV7 (Homo sapiens, UniProt Q9Y603 1-341); conditions: protein: recombinant; tags: N-terminal GST; dsDNA, one strand shown
T10 sequence: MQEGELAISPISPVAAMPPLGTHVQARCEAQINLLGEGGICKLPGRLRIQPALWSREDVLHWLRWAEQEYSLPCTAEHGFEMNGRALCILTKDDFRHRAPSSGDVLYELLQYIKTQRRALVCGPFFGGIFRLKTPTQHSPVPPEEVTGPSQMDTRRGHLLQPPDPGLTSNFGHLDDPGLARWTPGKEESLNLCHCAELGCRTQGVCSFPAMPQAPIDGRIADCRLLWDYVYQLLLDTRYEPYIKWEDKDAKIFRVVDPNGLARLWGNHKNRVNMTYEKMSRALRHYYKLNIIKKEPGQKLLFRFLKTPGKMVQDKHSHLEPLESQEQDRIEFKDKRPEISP
Method in brief: as §1

ELF5 = molecular target: T11, ELF5 (Homo sapiens, UniProt Q9UKW6-2 1-255); conditions: protein: recombinant; tags: N-terminal GST; dsDNA, one strand shown
T11 sequence: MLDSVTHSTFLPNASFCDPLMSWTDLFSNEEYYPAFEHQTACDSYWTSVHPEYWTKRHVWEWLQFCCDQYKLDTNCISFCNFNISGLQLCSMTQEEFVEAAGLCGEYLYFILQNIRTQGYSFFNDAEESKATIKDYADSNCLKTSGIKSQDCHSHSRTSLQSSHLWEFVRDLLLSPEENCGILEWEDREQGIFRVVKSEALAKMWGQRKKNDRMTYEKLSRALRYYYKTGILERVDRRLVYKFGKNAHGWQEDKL
Method in brief: as §1

ETV3 = molecular target: T12, ETV3 (Homo sapiens, UniProt P41162-2 1-143); conditions: protein: recombinant; tags: N-terminal GST; dsDNA, one strand shown
T12 sequence: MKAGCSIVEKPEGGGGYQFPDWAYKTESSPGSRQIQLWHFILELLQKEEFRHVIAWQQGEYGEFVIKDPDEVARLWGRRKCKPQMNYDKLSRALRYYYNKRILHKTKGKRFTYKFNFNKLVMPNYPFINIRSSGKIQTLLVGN
Method in brief: as §1

ETV6 = ETV6 (Homo sapiens, UniProt P41212 1-452); conditions: protein: recombinant; tags: N-terminal GST; dsDNA, one strand shown
ETV6, sequence (P41212 whole entry): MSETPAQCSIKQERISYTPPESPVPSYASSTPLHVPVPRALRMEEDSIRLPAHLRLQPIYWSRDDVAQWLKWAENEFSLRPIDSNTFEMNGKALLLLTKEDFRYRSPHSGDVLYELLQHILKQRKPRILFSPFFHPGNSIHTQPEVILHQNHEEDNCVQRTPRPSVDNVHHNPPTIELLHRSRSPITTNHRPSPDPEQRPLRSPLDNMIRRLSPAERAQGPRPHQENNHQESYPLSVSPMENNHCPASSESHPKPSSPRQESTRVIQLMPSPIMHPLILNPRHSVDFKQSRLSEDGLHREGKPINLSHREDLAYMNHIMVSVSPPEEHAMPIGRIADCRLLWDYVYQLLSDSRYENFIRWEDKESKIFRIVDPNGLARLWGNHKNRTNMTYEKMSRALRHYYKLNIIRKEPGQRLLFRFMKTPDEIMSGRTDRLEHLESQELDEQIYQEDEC
Method in brief: as §1

Sequence: TATACC
- binding signal (FEV): 1.23 fold enrichment (6-mer frequency, TF over GST control)
- binding signal (ETV5): 1.09 fold enrichment (6-mer frequency, TF over GST control)
- binding signal (HSF1): 1.1 fold enrichment (6-mer frequency, TF over GST control)
- binding signal (SPIC): 1.14 fold enrichment (6-mer frequency, TF over GST control)
- binding signal (ELF4): 1.21 fold enrichment (6-mer frequency, TF over GST control)
- binding signal (ELK4): 1.22 fold enrichment (6-mer frequency, TF over GST control)
- binding signal (ETV2): 1.15 fold enrichment (6-mer frequency, TF over GST control)
- binding signal (ELF3): 1.12 fold enrichment (6-mer frequency, TF over GST control)
- binding signal (CRX): 1.26 fold enrichment (6-mer frequency, TF over GST control)
- binding signal (ETV1): 1.31 fold enrichment (6-mer frequency, TF over GST control)
- binding signal (ERF): 1.27 fold enrichment (6-mer frequency, TF over GST control)
- binding signal (ETV3L): 1.15 fold enrichment (6-mer frequency, TF over GST control)
- binding signal (ETS2): 1.24 fold enrichment (6-mer frequency, TF over GST control)
- binding signal (SPDEF): 1.26 fold enrichment (6-mer frequency, TF over GST control)
- binding signal (ETV7): 1.15 fold enrichment (6-mer frequency, TF over GST control)
- binding signal (ELF5): 1.22 fold enrichment (6-mer frequency, TF over GST control)
- binding signal (ETV3): 1.26 fold enrichment (6-mer frequency, TF over GST control)
- binding signal (ETV6): 1.21 fold enrichment (6-mer frequency, TF over GST control)

— publication PMC7862700, “An all-to-all approach to the identification of sequence-specific readers for epigenetic DNA modifications on cytosine”
